The text below walks through data of PubChem BioAssay AID720489 (Milwaukee Institute for Drug Discovery, 2013).

This test in a line: Cy5-DNA-NS3h complex fluorescence interference, confirmation, artefact control for HCV NS3 helicase inhibitor project, biochemical, ChemBridge library (AID 720489).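 Also: ratio of compound fluorescence to mean of negative controls so 1 means no interference.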 The note with it: Cy5-dT15 DNA/NS3h fluorescence interference counterscreen; at 100 µM.

Some of the results follow. A number with no mark means an inactive call.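 The calls were made as follows: active = fluorescence interference ratio at or below 0.8 quencher or at or above a set limitenhancer; inactive = the rest.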

Turning to `CCOc1cc(C=C2C(=O)NC(=O)NC2=O)cc(Br)c1OCCOc1ccccc1C`, the fluorescence interference ratio is 0.809.
